From PubChem BioAssay
Most compounds without a hit are left out; they make up all but 7.3% or so of the library.
Tau fibril FP – blocks human tau fibril formation measured by polarization | P10636 | K18 P301L tau heparin fibrillization, Alexa594 FP, 6 h | Potency, µM (series often up to 57.7 µM), usual class: inhibitors | actives 0.39% (n = 280,000); also: nearly all actives have a fitted effect of over 55% in size
Target sequence (P10636 561-689 P618L limits assumed): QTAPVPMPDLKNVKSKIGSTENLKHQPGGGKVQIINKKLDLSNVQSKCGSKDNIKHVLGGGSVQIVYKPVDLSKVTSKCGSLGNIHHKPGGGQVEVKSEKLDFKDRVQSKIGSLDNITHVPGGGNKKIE
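K18 P301L tau (15 uM unlabeled/0.24 uM Alexa 594-labeled, final) + compound + heparin 20 uM final; 100 mM NaOAc pH 7; 6 hr 37 C; ThT 30 uM final added, 1 hr RT; FP ex 555/em 632 nm.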
RORgamma inh – blocks mouse ROR gamma transcriptional activity | P51450 | AID 2551 | Potency, µM (top dose mostly 53.6 µM), actives largely listed as inhibitors | Drosophila S2 Gal4-RORgamma UAS-luciferase reporter, 20 h | actives 5.4% (n = 310,000); also: nearly all actives have a fitted effect of over 60% in size
Target sequence (P51450 whole entry, looked up, the tested form may be a part): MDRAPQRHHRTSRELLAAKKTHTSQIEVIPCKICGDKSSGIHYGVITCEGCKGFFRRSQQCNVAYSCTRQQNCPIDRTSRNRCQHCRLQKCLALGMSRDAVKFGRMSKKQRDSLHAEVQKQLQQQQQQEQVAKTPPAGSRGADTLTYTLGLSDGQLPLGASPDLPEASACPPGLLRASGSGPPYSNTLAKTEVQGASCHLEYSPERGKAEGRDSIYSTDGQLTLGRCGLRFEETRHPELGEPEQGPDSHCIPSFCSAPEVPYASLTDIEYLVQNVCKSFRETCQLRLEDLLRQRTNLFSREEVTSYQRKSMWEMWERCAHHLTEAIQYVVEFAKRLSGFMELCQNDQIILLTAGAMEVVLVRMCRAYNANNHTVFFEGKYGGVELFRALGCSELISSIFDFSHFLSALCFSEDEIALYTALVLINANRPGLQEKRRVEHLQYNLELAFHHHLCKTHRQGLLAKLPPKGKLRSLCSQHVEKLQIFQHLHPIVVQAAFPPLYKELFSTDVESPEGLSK
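ROR gamma transcriptional activity was tracked as Gal4-UAS luciferase output in stably transfected Drosophila Schneider cells, with compound added 1 hr before 700 uM copper sulfate induction and a 20 hr ambient-temperature incubation.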
Tau fibril ThT – blocks human tau fibril formation measured by thioflavin T; actives 2.1% (n = 270,000); recombinant tau K18 P301L, heparin-induced fibrillization, ThT fluorescence; Potency, µM (titrated, usually from 57.4 µM), hits mostly inhibitors; P10636; also: nearly all actives have a fitted effect of over 55% in size
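ThT emission at 510 nm, taken 1 hr after adding 30 uM dye, quantifies aggregates formed when 20 uM heparin acts on human tau K18 P301L for 6 hr at 37 C.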
Tau fluor cs – counter-screen for tau fibril formation inhibitors. tau K18 P301L (four-repeat tau fragment) Alexa594 fluorescence, heparin fibrillization. Potency, µM (top dose mostly 57.7 µM). actives 0.93% (n = 280,000). AID 1463; also: nearly all actives have a fitted effect of over 55% in size
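Human K18 P301L tau (15 uM unlabeled plus 0.24 uM Alexa 594-labeled, final) in 100 mM sodium acetate pH 7 was mixed with compound and 20 uM heparin and incubated 6 hr at 37 C.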
Gal4-VP16 FLuc – counter-screen for ROR gamma inhibitors: Gal4-VP16 reporter. Drosophila S2 Gal4-VP16 UAS-luciferase, luminescence, 20 h. Potency, µM (highest dose often 53.6 µM), most hits filed as inhibitors. actives 3.5% (n = 310,000). AID 2546;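 also: Gal4-VP16 expression switched on by copper sulfate through the metallothionein promoter; nearly all actives have a fitted effect of over 50% in size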
Hits are given with their value; n = inactive; u = inconclusive; x = no result given; [ ] = another dose, or the depositor's remark. Calls follow the shape of the dose curve; as a rule, active = well fitted curve in the direction sought with a large enough effect; inconclusive = small, poorly fitted or top-dose-only effect, or another doubt; inactive = no such curve, though single readings can be large; an effect the other way counts as inactive or inconclusive.

SMILES | Tau fibril FP | RORgamma inh | Tau fibril ThT | Tau fluor cs | Gal4-VP16 FLuc
O=c1c2sccc2[nH]c(=S)n1Cc1ccccc1 | n | 1.8µM | n | n | 2.8µM
O=c1[nH]ccc2c(S(=O)(=O)N3CCCNCC3)cccc12 | n | n | n | n | n
COc1ncc2ncc(=O)n(C3CC3)c2n1 | x | n | x | x | n
C=CCNC(=S)NNC(=O)C(CCC(C)C)CC(C)(C)O (configuration not stated) | n | 14µM | n | n | u
O=C(CCCOc1ccccc1)NCCc1nc2ccccc2[nH]1 | n | n | u | n | n
Cc1ccc(S(=O)(=O)N(C)C)cc1NC(=S)N1CCc2ccccc21 | n | 10µM | n | n | n
CCOC(=O)c1c(C)[nH]c(C(=O)N/N=C\c2ccccc2O)c1C | n | 1.6µM | n | n | 1.4µM
Cn1ccnc1SCC(=O)c1ccc2ccccc2c1 | n | 11.2µM | n | n | u
COC(=O)c1ccc(NC(=O)CC2C(=O)N(c3cccc(OC)c3)C(=O)N2Cc2ccco2)cc1 (configuration not stated) | n | x | n | n | x
CN(C)c1ccc(NC(=S)c2ccc3ccccc3n2)cc1 | x | 6.3µM | x | x | u
O=Nc1ccc(NOC(=O)c2ccccc2)cc1 | n | u | n | n | u
O=C(CSc1cnc2ccccc2n1)c1ccc(F)cc1 | n | n | 14µM | n | n
NC(=O)c1cc(N2C(=O)C=CC2=O)ccc1Cl | n | 7.1µM | u | n | 7.1µM
COc1ccc(OC)c(NC(=O)CSc2ncc3c(n2)-c2ccccc2N(C)S3(=O)=O)c1 | n | x | n | n | x
O=C(COc1cccc(Cl)c1)N1CCC(c2nc3ccccc3o2)CC1 | n | x | n | n | x
Cc1cccc(N2CCN(c3ncnc4onc(C)c34)CC2C)c1 (configuration not stated) | n | x | u | n | x
O=c1c(-c2cc(F)cc(F)c2)nc2cnc(N3CCOCC3)nc2n1C[C@H]1CCCO1 | x | n | x | x | n
CCc1cc[n+](CC(=O)Nc2ccc(Cl)cc2Cl)cc1 | n | n | n | n | n
Cc1c(O)nc(SCC(=O)Nc2ccc(Cl)cc2Cl)n(-c2ccc(F)cc2)c1=O | n | x | n | n | x
Cc1ccc(NC(=O)Cn2c(-c3cncs3)nc3ccccc32)cc1Br | u | x | n | u | x
COc1ccc(CNS(=O)(=O)c2ccc3c(c2)CC(C)N3C(=O)C2CC2)cc1 (configuration not stated) | x | u | x | x | 18µM
O=C(NC1CCCCCC1)C1CCN(C(=O)c2cccc(Cl)c2)CC1 | x | n | x | x | n
COc1ccc2nc(N/C(N)=N/C(=S)Nc3c(C)cccc3C)nc(C)c2c1 | n | n | n | n | n
CC(=O)N1CCc2c(sc3nc(SCC(N)=O)n(-c4ccc(F)c(Cl)c4)c(=O)c23)C1 | n | x | n | n | x
Cc1ccc(O)c(-c2cc(-c3ccccc3[N+](=O)[O-])[nH]n2)c1 | n | u | u | u | u
SMILES | Tau fibril FP | RORgamma inh | Tau fibril ThT | Tau fluor cs | Gal4-VP16 FLuc
O=C(O)/C=C/C(=O)NNC(=O)c1ccccc1Br | n | 11µM | n | n | n
O=C(N/N=C/c1ccccc1)c1ccc2c(c1)OCO2 | x | u | x | x | 11µM
CCC(=O)Nc1cccc(-c2ccc(N3CCCCC3)nn2)c1 | x | 2.5µM | x | x | 2.8µM
CC(C)(C)C1CCC(=NNC(=S)NCc2ccccc2)CC1 (configuration not stated) | n | 10µM | n | n | u
Cc1ccc(SCCC(=O)N/N=C/c2ccccc2O)cc1 | n | 0.63µM | n | u | 0.63µM
COc1ccc(-n2c(SCC(=O)NCc3ccccc3)nc3n[nH]c(C)c3c2=N)cc1 | n | x | n | n | x
Cc1nc(C)c(-c2csc(NCc3ccco3)n2)s1 | u | n | u | n | n
CN=c1scc(-c2ccc([N+](=O)[O-])cc2)n1/N=C/c1ccco1 | n | n | 3.5µM | n | n
CNC(=S)Nc1cccc(C(C)=O)c1 | n | n | n | n | n
O=C(O)/C=C/C(=O)Nc1ccccc1C(=O)OCC(=O)c1ccc2c(c1)OCCO2 | n | 7.9µM | u | n | 8.9µM
Cn1c(-c2ccc(F)cc2)cnc1SCC(=O)Nc1ccccc1 | n | n | n | n | n
CC(=O)O[C@@H]1C[C@H]2C(C)(C)C(=O)C=C[C@]2(C)[C@H]2CC[C@@]3(C)[C@H](c4ccoc4)OC(=O)[C@H]4O[C@]43[C@@]21C | n | u | u | n | n
CCCNCC(O)Cn1c2ccccc2n2c(=O)cc(C)c(C#N)c12 (configuration not stated) | n | 0.71µM | n | n | n
O=C(Nc1nc2ccccc2[nH]1)c1ccccc1O | x | 13µM | x | x | 6.3µM
Nc1ccc(C(=O)Nc2nc3ccccc3s2)cc1 | n | u | n | n | u
CN(C)N=Nc1nc2c(c(=O)n(C)c(=O)n2C)n1C | n | n | n | n | n
O=C(O)c1ccc(Nc2cc(Cl)c3nonc3c2[N+](=O)[O-])cc1 | n | 13µM | 7.1µM | u | n
Cc1nn(C)c2c1c(-c1ccccc1)cc(=O)n2C(C)C(=O)NCCc1ccc(Cl)cc1 (configuration not stated) | n | x | u | n | x
O=C(O)CCCNC(=O)Cc1ccccc1 | n | n | n | n | n
O=[N+]([O-])c1ccc(S(=O)(=O)c2ccccc2)nc1 | x | u | x | x | 3.5µM
COc1ccc(-c2nc(-c3ccccc3)c(-c3cccs3)[nH]2)cc1OC | u | n | u | 14µM[quencher] | u
CC(=O)N1CCc2cc(S(=O)(=O)NCCC(=O)NCCc3ccc(C)cc3)ccc21 | n | u | n | n | 3.5µM
O=C(NC1=NCCS1)C1CC2CCC1C2 (configuration not stated) | n | u | n | n | n
O=C(Nc1nc(=O)c2ccccc2s1)c1ccc(Cl)cc1 | u | 3.16µM | n | n | n[0.365 µM]
NC(=O)N/N=C/c1coc2ccc3ccccc3c2c1=O | n | n | n | n | n
Cc1cnc(C(=O)Nc2nc(-c3ccccc3)cs2)cn1 | n | 4.47µM | n | n | 4.47µM
NC(=O)c1cccc(-c2cc(Nc3ccc(OC(F)(F)F)cc3)ncn2)c1 | 28.2µM | u | u | u | n
Cc1cccc(NC(=S)NNC(=S)NCc2ccccc2)c1 | n | n | n | n | n
Cc1ccc(CNC(=O)Cn2cc(C(=O)c3ccc(F)cc3)c(=O)c3ccc(C)nc32)cc1 | n | x | n | n | x
